Results on 14 compounds are retold here after PubChem BioAssay (NCATS).

“And” between values parts separate entries of the source, which are not always exact repeats. Identical values can stand only once. Results filed as inconclusive are left out. A number with no mark means an inactive call. Calls come from the whole dose curve; as a rule, active = well fitted curve in the direction sought with a large enough effect; inconclusive = small, poorly fitted or top-dose-only effect, or another doubt; inactive = no such curve, though single readings can be large or run the other way.
% is set by controls: 0 for no effect and ±100 for the full control effect.

The assay in a line: qHTS Assay for Identifying Gametocytocidal Compounds (AID 743244).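 Note: actives lower the fluorescent signal which means gametocytes are killed.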 As to conditions: P. falciparum 3D7 stage III-V gametocytes, alamarBlue, 72 h; max response: active compounds read low. The method in brief: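 A resazurin-based viability read-out was applied to mature P. falciparum gametocytes: 72 h compound treatment, then 24 h dye incubation, with falling fluorescence signalling gametocytocidal effect.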
On the technique in general: In qHTS, concentration-response curves come from the screen itself.
For the compound `CCN(CC)C(=O)N1CCN(C)CC1`, the max response was 0.149%.
The value for `CC(CCc1ccccc1)NCC(O)c1ccc(O)c(C(N)=O)c1` (centres undefined) was 16.8%.
The value for `N[C@@H](Cc1cnc[nH]1)C(=O)O` was 4.12% and 12.1%.
For the compound `O=C(COc1ccc(Cl)cc1)N1CCN(Cc2ccc3c(c2)OCO3)CC1`, the max response is -7.26%.
The value for `CC(=O)OCC(=O)NCCCOc1cccc(CN2CCCCC2)c1` was 8.95% and 5.62%; that for `N[C@H](CO)C(=O)O` was 0.963% and 16.2%.
The value for `CCCn1c(=O)[nH]c(=O)c2[nH]cnc21` was 20.2% and 5.21%; that for `C[N+]1(CCCCC[N+]2(C)CCCC2)CCCC1` was 12.3% and 19.3%; that for `C[C@@H]1C(=O)NC2=Nc3cccc(Cl)c3CN21` was -15.6% and 9.95%.
The value for `CC(C)COC(=O)OCN1C(=O)CN(CCN2CC(=O)N(COC(=O)OCC(C)C)C(=O)C2)CC1=O` was 5.95% and 28.2%.
`C1CCc2nnnn2CC1`: the max response was -4.71%.
The value for `Nc1cc(Cl)c(NC2=NCCN2)c(Cl)c1` was -0.108% and 36.5%.
The value for `O=C1CCC(c2ccc(-n3ccnc3)cc2)=NN1` was -0.884% and -6.59%; that for `CC[C@H](C)C(=O)O[C@H]1CCC=C2C=C[C@H](C)[C@H](CC[C@@H]3C[C@@H](O)CC(=O)O3)[C@H]21` was 15.8% and 37.7%.
